Anthrax LF prot: Bacillus anthracis LF protease inhibitors, primary screen, biochemical, multiplex microsphere, MLPCN library; Lethal factor (Bacillus anthracis), P15917; multiplex microsphere protease cleavage assay; inhibition, % at 10 µM; hit rate 0.12% among 360,000; also: plate controls were buffer without enzyme for full effect and enzyme alone for no effect
Target sequence (P15917 whole entry, looked up): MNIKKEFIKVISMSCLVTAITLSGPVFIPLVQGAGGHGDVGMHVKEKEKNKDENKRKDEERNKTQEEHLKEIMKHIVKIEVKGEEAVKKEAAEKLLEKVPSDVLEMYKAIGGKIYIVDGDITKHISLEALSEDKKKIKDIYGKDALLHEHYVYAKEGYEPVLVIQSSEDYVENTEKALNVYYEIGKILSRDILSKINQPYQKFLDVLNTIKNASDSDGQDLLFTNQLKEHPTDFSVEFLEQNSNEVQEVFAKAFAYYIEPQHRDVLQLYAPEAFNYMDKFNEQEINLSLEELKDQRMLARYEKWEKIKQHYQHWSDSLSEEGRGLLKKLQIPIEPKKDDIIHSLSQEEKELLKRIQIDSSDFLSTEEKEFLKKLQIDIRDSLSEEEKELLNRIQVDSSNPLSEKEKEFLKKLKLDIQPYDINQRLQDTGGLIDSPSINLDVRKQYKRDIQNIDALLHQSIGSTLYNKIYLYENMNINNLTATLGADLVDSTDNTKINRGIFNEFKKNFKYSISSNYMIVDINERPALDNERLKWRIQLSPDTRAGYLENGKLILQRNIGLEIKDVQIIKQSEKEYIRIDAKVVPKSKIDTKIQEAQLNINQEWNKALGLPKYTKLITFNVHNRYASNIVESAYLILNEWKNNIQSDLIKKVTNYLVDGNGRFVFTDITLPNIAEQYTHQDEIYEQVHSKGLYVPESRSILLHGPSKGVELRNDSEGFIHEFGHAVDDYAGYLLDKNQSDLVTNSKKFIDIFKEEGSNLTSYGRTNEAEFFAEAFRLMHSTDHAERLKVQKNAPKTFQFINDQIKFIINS
BoNT-A LC inh2: BoNT/A light chain protease inhibitors, primary screen, biochemical, flow cytometry, MLPCN library; hit rate 0.17% among 360,000; inhibition, % at 10 µM; Botulinum neurotoxin type A light chain protease (Clostridium botulinum A str. ATCC 3502); multiplex microsphere protease substrate cleavage; also: plate controls were buffer without enzyme for full effect and enzyme alone for no effect
Autofluor counter: compound fluorescence in toxin protease inhibitor counterscreen; AID 624483; compound autofluorescence counterscreen, microsphere flow cytometry; hits give high values; fluorescence intensity (no concentration beside the values); hit rate 3.1% among 360,000; in the data active = fluorescence intensity above about 16000; inconclusive = no clear call, values can overlap the other calls
BoNT-F LC inh: BoNT/F light chain protease inhibitors, primary screen, biochemical, flow cytometry, MLPCN library | Multiplex microsphere protease cleavage assay | inhibition, % at 10 µM | hit rate 0.22% among 360,000 | AID 588497, 2011; in the data active = inhibition above about 35%, passing the limit was not always enough; inconclusive = no clear call, values can overlap the other calls; also: plate controls were buffer without enzyme for full effect and enzyme alone for no effect
* hit, by the source's call; ? = inconclusive; ! = not active in a repeat. An excerpt weighted towards active compounds, which were near 3.5% of everything screened. Rule as the data show it, unless noted: active = inhibition above about 30%; inconclusive = no clear call, values can overlap the other calls; inactive = below that.

SMILES | Anthrax LF prot | BoNT-A LC inh2 | Autofluor counter | BoNT-F LC inh
O=C(Nc1ccc2c(c1)nc1n2CCOC1)c1ccccc1 | -1 | 0 | 4191 | -8
CCNC(=O)c1oc2c(c1C)C(=O)CC(C)(C)C2 | -20 | 2 | 20892* | -1
Cc1ccc(NC(=O)C/C(N)=N/OC(=O)Nc2cccc(Cl)c2)cc1 | 1 | 2 | 7545 | 3
C=C(C)CNC(=S)N/N=C1\CCCCc2ccccc21 | 1 | -1 | 2533 | -2
COc1ccccc1N1CSC2=C(C#N)C(c3ccc(SC)cc3)CC(=O)N2C1 (stereo not drawn) | 10 | 3 | 5574 | -7
CCOc1oc(-c2ccc(OC)cc2)nc1C(F)(F)F | 0 | 0 | 16401* | -1
Cc1cccc(/C=N/NC(=O)Cn2nnnc2N)n1 | -4 | 1 | 4151 | ?
O=C1CCCCCCC(=O)[C@H](O)C[C@H](c2ccccc2)O1 | 6 | 0 | 6059 | 8
Cc1ccc(CNC(=O)Cc2ccc(-c3ccccc3)cc2)cc1 | -3 | -4 | 25102* | -5
CCCN1C(=O)c2ccc(C(=O)NCc3ccco3)cc2C1=O | -3 | ? | 23188* | 1
N#Cc1cc(-c2ccccc2)cnc1Sc1ccc(Cl)cc1 | -2 | -2 | 24808* | -3
O=C1C(C=NCCCN2CCCC2=O)=C(O)c2ccccc21 | -2 | 1 | 19393* | 0
CCCN1CCN(C(=O)Nc2ccc(C(=O)OCC)cc2)CC1 | -2 | 0 | 20252* | -1
O=C(Nc1ccccc1C(=O)O)c1cccc(NC(=O)c2ccccc2Br)c1 | -7 | -2 | 4086 | ?
CNC(=S)N(CCCO)Cc1cc2cc3c(cc2[nH]c1=O)OCO3 | 9 | 1 | 3030 | -5
O=C(C1CCN(S(=O)(=O)N2CCOCC2)CC1)N1CCN(c2ccc(F)cc2)CC1 | 1 | -1 | 4397 | 0
CC(=O)Nc1sc(C)c(C)c1C(=O)OCC(=O)N(Cc1ccccc1)C(C)C | -3 | 0 | 3931 | -4
CCOC(=O)c1ccc(S(=O)(=O)N2CCN(CC(O)COc3cccc(C(C)=O)c3)CC2)cc1 (stereo not drawn) | -2 | 1 | 3773 | 4
CCOC(=O)N1CCN(S(=O)(=O)CCNC(=O)c2ccc(F)cc2)CC1 | 4 | -4 | 5063 | -14
O=C(NC(Cc1ccccc1)C(=O)N1CCN(c2ccccc2O)CC1)c1ccccc1 (stereo not drawn) | 3 | -3 | 6658 | -12
Cc1ccc(C)c(S(=O)(=O)N(C)C2(C)CCS(=O)(=O)C2)c1 (stereo not drawn) | -5 | -3 | 6337 | -12
O=C(O)c1ccc(Cl)c(NC(=O)C2CCN(S(=O)(=O)c3cccs3)CC2)c1 | -7 | 0 | 2978 | -5
Cc1ccc(S(=O)(=O)NCCCNC(=O)c2ccccc2)cc1 | -2 | -2 | 23361* | -4
CC(C)OC(=O)c1c2c(n3ccccc13)C(=O)c1ccccc1C2=O | 38* | 79* | 5595 | 23
CN(C)c1cc(C(F)(F)F)nc(-c2ccccn2)n1 | -3 | 0 | 16157* | -2
SMILES | Anthrax LF prot | BoNT-A LC inh2 | Autofluor counter | BoNT-F LC inh
Cc1ccc(S(=O)(=O)Nc2cccc3c2CCCC3)cc1 | -3 | 0 | 2428 | -8
CCOC(=O)c1nn(-c2ccccc2)c2nc(-c3ccc(OC)cc3)c(C#N)c(=O)n12 | -2 | 0 | 2378 | -8
CCC(Sc1ncccc1C(=O)OCCN1CCCC1=O)C(=O)NCc1ccco1 (stereo not drawn) | -7 | 6 | 20951* | 8
CCCCc1ccc(NS(=O)(=O)c2cccs2)cc1 | 0 | 1 | 10945 | 4
CCOc1c(C)cc(-c2ncccc2O)cc1C | -2 | -1 | 22538*! | -4
Cc1ccc(OCCNC(=O)Cn2cnc3c(=O)n(C)c(=O)n(C)c32)cc1C | -2 | -1 | 22531* | -3
Cc1ccc(C(=O)NCC(c2ccco2)N2CCCCC2)s1 (stereo not drawn) | 4 | 3 | 9489 | 0
Cc1ccc(C2/C(=C(/O)c3ccccc3)C(=O)C(=O)N2CCN2CCOCC2)o1 (stereo not drawn) | -2 | 1 | 20379* | 1
CCn1c(SCC(=O)NCc2ccco2)nnc1-c1cccs1 | -7 | ? | 19582* | 6
O=C(Nc1ccc2c(c1)OCCO2)C1CCN(c2nnnn2-c2ccccc2)CC1 | 1 | 1 | 16234* | 3
O=C(CN1C(=O)c2ccccc2C1=O)Nc1sc2c(c1C(=O)NCc1ccco1)CCCC2 | -1 | -2 | 4418 | -8
C[C@@H]1CCCCO[C@@H](CN(C)C(=O)Cc2ccccc2)[C@@H](C)CN([C@H](C)CO)C(=O)c2cc(NC(=O)C3CCCCC3)ccc2O1 | 3 | 0 | 3770 | 0
CC(Sc1nnc(Cc2ccccc2)o1)C(=O)NC1(C#N)CCCCC1 (stereo not drawn) | -7 | 0 | 3745 | -10
CN(C)CCN1C(=O)C(O)=C(C(=O)c2cc3ccccc3o2)C1c1cccc(Br)c1 (stereo not drawn) | -3 | ? | 22182* | -6
COc1ccc(C(=O)CSc2nc(N)nc(SC)c2C#N)cc1 | -3 | 6 | 19201* | 10
COc1ccccc1NS(=O)(=O)c1ccc(C(=O)N2CC(C)OC(C)C2)cc1 (stereo not drawn) | -1 | 0 | 4000 | -1
CC(=O)c1ccc(NC(=O)C2CC(=O)N(Cc3ccccc3)C2)cc1 (stereo not drawn) | -14 | 7 | 17232* | 10
CC(=O)Nc1cccc(-c2ccnc3c2CC(C(=O)Nc2cccc(Oc4ccccc4)c2)O3)c1 (stereo not drawn) | 7 | 0 | 3719 | 0
NC(=S)Nc1ccc(Cl)cc1Cl | 5 | ? | 4354 | ?
Cc1ccc(CNC(=O)c2cc3c(=O)n4ccccc4nc3n(CC3CCCO3)c2=N)cc1 (stereo not drawn) | 11 | 7 | 4200 | 1
Cc1cc(C)n(C(=O)Cn2nc(C(F)F)cc2C)n1 | -2 | 3 | 21933* | 4
Cc1cc(C)nc(NN2C(=O)/C(=C/c3ccc(O)cc3)SC2=S)n1 | 6 | 3 | 7834 | 0
O=C(Nc1ccc(Cl)cn1)c1cccc(S(=O)(=O)N2CCOCC2)c1 | 0 | 4 | 20815* | 6
CCOC(=O)C(=CNc1cc(C)nn1-c1ccccc1)C(=O)OCC | -3 | ? | 21382* | 7
CCCn1c(=O)c(C(=O)Nc2ncccc2C)c(O)c2ccccc21 | -4 | 0 | 3926 | 1
SMILES | Anthrax LF prot | BoNT-A LC inh2 | Autofluor counter | BoNT-F LC inh
CN=C(Nc1cc(C)nn1-c1ccccc1)c1ccccc1F | -1 | -2 | 23781* | -3
O=C(NC1CCCCC1)C1CCCN(c2nnnn2-c2ccccc2)C1 (stereo not drawn) | -3 | ? | 17148* | -6
COCCCNC(=O)Cn1nc(-c2cccc(OC)c2)ccc1=O | 0 | -5 | 3520 | ?
CCOC(=O)NCc1ccc2[nH]c(C)cc2c1 | 16 | 25 | 3699 | -20
Nc1nnnn1/N=C/C=C/c1ccccc1 | 4 | 1 | 4198 | -1
CCOc1cc(C(=O)OC(C)C(=O)Nc2ccc(NC(C)=O)cc2)ccc1OCC(=O)N1CCCCC1 (stereo not drawn) | -3 | -2 | 6274 | -3
Cc1ccc(NC(=O)C2CCN(C(=O)NC3CCCCC3)CC2)cc1Cl | -4 | 0 | 3829 | -6
CCCN(CCC)C(=O)CC(c1ccccc1)c1cc(Br)ccc1O (stereo not drawn) | -1 | 4 | 22655* | 2
Cc1ccc(CNC(=O)Nc2ccccc2)c(C)c1 | -2 | 1 | 4642 | -8
C=CCn1c(SCC(=O)N2CCCC2)nc2scc(-c3cccs3)c2c1=O | -1 | -5 | 21895* | -5

Compound activity: PubChem, NMMLSC
